Bioassay records (PubChem)
The entries come from a sample that favours hits as a whole.
Pf Dd2 inh: Plasmodium falciparum Dd2 growth inhibition; P. falciparum Dd2 growth, SYBR Green, 72 h; 4.3% of 120,000 active; Potency, µM (top dose mostly 28.9 µM), hits mostly inhibitors; active means well fitted inhibition curve with a large enough effect; further: nearly all actives have a fitted effect of over 65% in size
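Readout: SYBR Green fluorescence, 485 nm excitation, 535 nm emission, after ~16 h lysis at 37C. Before that, Dd2-infected red cells (2.5% hematocrit) grew 72 h with compound, 29 uM top final concentration.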
Numbers stand for hits; n = inactive; [ ] = another dose, or the depositor's remark.

SMILES	Pf Dd2 inh
CCCN1C(=O)c2[nH]nc(-c3ccccc3O)c2C1c1ccc(OCc2ccccc2)c(OC)c1 (configuration not stated)	10µM
C[S+](=O)([O-])c1ccc(-c2cc(-c3cccnc3)c3cncn3c2)cc1	n
Cc1ccc(-c2cc(N3CCCN(C(=O)c4ccco4)CC3)n[nH]2)cc1C	n
COc1ccc(-c2cc(C[C@H]3CNCC[C@H]3CC(=O)N3CCC(Cc4ccccc4)CC3)no2)cc1	7.9µM
O=C(CN1C(=O)CCC1=O)N1CCCCCCn2c(nnc2-c2ccc(F)cc2)CC1	n
Cc1cccc(O[C@H]2COCCN(c3nc4ccccc4o3)C2)n1	n
Cc1ccc(-c2nc3ncccn3c2Nc2ccc3c(c2)OCCO3)cc1	n
Cn1cccc1CN1CCC2(CC1)CC(=O)Nc1ccccc1O2	n
O=C(NCC1CN(Cc2ccncc2Cl)CC12CN(c1ccccc1)C2)c1ccccc1 (configuration not stated)	n
COc1ccc(CN2CCC3(CC2)NC(=O)c2ccccc2O3)cc1	13µM
COc1ccc(CN2CCC(N3CCCCCC3=O)CC2)cc1	n
CCN1c2cc(C(=O)Nc3cccc(Br)c3)ccc2C(=O)N2CCCCC21 (configuration not stated)	n
O=C(CCc1ccccc1)N1CCc2c([nH]c3ccccc23)C1c1ccc(F)cc1 (configuration not stated)	11.2µM
CCc1cccc(NC(=O)N(C)CC2CCOCC2)c1	n
NCc1ccccc1-c1ccc(OC(F)(F)F)cc1	11µM
CC(=O)N1CCC(n2c(C)cnc2C2CC2)CC1	n
O=C(NCc1ccco1)NC1CCc2nnc(C3CC3)n2CC1 (configuration not stated)	n
Cc1cccc(C)c1NC(=O)Cn1cc(C(=O)c2ccco2)c2ccccc21	n
Cc1cc(C)cc(C(=O)NC2CCN(c3cc(-c4ccccc4)[nH]n3)CC2)c1	n
CCNC(=O)c1ccc(CN2C(=O)NC3(CCS(=O)(=O)CC3)C2=O)cc1	n
Cc1nc(-c2ccc(F)cc2)n(CC(=O)Nc2cc(F)ccc2F)c(=O)c1CCO	n
CCc1ccccc1NC(=O)CCn1nc(C)c2c(C)n(-c3ccccc3)nc2c1=O	n
COCCNc1nc2cc(C(=O)N3CC[C@H]4CNC[C@H]43)ccc2n1C	n
CC(C)NC(=O)c1nc(-c2cccc(C(F)(F)F)c2)c2cnccn12	1.8µM
CCN(CC)C(=O)c1sc2c(c1C)c(=O)n(-c1ccccc1)c(=O)n2Cc1c(C)cc(C)cc1C	10µM
SMILES	Pf Dd2 inh
O=C(C[C@@H]1C[C@H]2O[C@H](CNC3CCCC3)[C@@H](O)[C@H]2O1)N1CCOCC1	n
CNC(=O)[C@@H]1CN(C(=O)c2cc3cc(OC)ccc3[nH]2)C[C@H]1c1nc(C)no1	n
CCc1ccccc1N1CC(c2nc3ccccc3n2Cc2cccc(C)c2)CC1=O (configuration not stated)	n
CCc1ccc(C2CC(=O)c3c([nH]c(C(=O)OCCOc4ccccc4)c3C)C2)cc1 (configuration not stated)	5µM
COc1ccc(CCNC(=O)C(=O)Nc2ccccc2F)cc1	n
CN(C)C[C@@H]1CN(c2ncccn2)C[C@H]1NC(=O)c1ccnn1C	n
CCN(CC1CCN(C2CCN(C)CC2)CC1)C(=O)c1ccc(-c2ccccc2)cc1	13µM
O=C(c1ccccc1)n1nc(-c2ccccc2)nc1NCc1ccc(F)cc1	n
O=C(c1cccc2[nH]ccc12)N1CCCN(c2cc(-c3ccc(Cl)cc3)[nH]n2)CC1	n
O=C(COc1ccc(Cl)cc1)Nc1ccc(-c2nnc3n2CCCC3)cc1	n
CN1CC2(CCN(C(=O)CCCc3ccccc3)CC2)CC1C(=O)N1CCOCC1 (configuration not stated)	2.24µM
CS(=O)(=O)CCNC(=O)C1CCCN(C2CCN(Cc3cccnc3)CC2)C1 (configuration not stated)	n
COCc1cccc(-c2ccc3c(n2)c(=O)ncn3Cc2ccccc2)c1	n
O=C(CCc1ccccc1)NCCC1CCN(C(=O)Nc2ccccc2F)CC1	n
CCOc1ccc(NC(=O)c2ccc3c(c2)N(CC)C2CCCCN2C3=O)cc1 (configuration not stated)	5.01µM
CCOc1ccccc1CN1CCc2nc(N(C)C)[nH]c(=O)c2CC1	n[5.79 µM]
CCC1CN(Cc2nc(CCOC)no2)CCC(=O)N1Cc1ccccc1 (configuration not stated)	n
Cc1cc(S(=O)(=O)C(CNC(=O)c2ccc(OC(C)C)cc2)c2cccs2)ccc1F (configuration not stated)	5µM
CCOc1ccccc1CN1CCN(C(=O)CC2CCOCC2)CC1	n
COCCn1c(C)cc(C(=O)N2CCc3nn(CCOC)c(=O)n3CC2)c1C	n
O=C1CC2(CCN(C(=O)c3ccccn3)CC2)Oc2ccccc21	n
c1c[nH]c(C2CCCC2)n1	n
CC1=C[C@@H](CNC(=O)CCC(=O)O)[C@H](C(C)C)C[C@H]1CC(=O)NCc1ccccn1	n
CCCn1c(C)cnc1CC1CCN(S(=O)(=O)c2ccc3c(c2)CCC3)C1 (configuration not stated)	1µM
CCC(c1cccs1)N1C(=O)[C@H]2CN(S(=O)(=O)c3cc(F)ccc3F)C[C@H]2C1=O (some centres not stated)	n
SMILES	Pf Dd2 inh
Cn1nccc1C(=O)N[C@@H]1CN(c2ncccn2)C[C@H]1CO	2.5µM
O=C(COc1ccc(F)cc1)N1CCC2(CC1)CC(OCC1CC1)CCO2 (configuration not stated)	n
COc1ccc(-c2nc(C(C)C)nc3c2CN([S+](=O)([O-])c2cccc(OC)c2)CC3)cc1	n
Cc1oc2c(c1C(=O)NCc1cccnc1)CN(Cc1ccc(F)cc1)CC2	n
Nc1cccn2nc(C3CCC3)nc12	n
COc1cccc(NC(=O)c2sc3nc(C)c(C(=O)Nc4ccc(C)cc4C)c(-c4ccccc4Cl)c3c2N)c1	1µM
COc1ccc(CCNC(=O)c2ccc(Cn3c(=O)c4ccccc4n(Cc4ccc(C)cc4)c3=O)cc2)cc1OC	n
Cc1cccc([S+](=O)([O-])N2CCC3(CC2)OCCN(c2cccnc2)C3=O)c1	n
CCNC(=O)N1CC(C(=O)NC(C)c2ccccc2)CC(c2ccc(F)c(C)c2)C1 (configuration not stated)	n
N[C@H]1CN(C(=O)c2ccc(Cn3cnnn3)cc2)C[C@@H]1C1CC1	n
CC(C)CNC(=O)Cc1ccc(N(Cc2ccccc2)C(=O)c2ccco2)cc1	n
O=C(NCc1ccc(C(F)(F)F)cc1)C1CN(c2ccc(Cl)cc2)C(=O)N1 (configuration not stated)	n
CCOc1ccc(-c2ccnc(N3CCNC(C)C3)n2)cc1C(=O)O (configuration not stated)	n
Cc1cc(N2CCC(C(=O)NCCC(C)C)CC2)n2nc(C)c(-c3ccc(Cl)cc3)c2n1	n
COc1ccccc1OCCNC(=O)C1CCCCC(=O)N1 (configuration not stated)	n
NC(=O)CN1CCC(C(=O)N2C[C@@H](C(=O)O)[C@H](c3ccccc3)C2)CC1	n
CCN1c2cc(C(=O)Nc3ccc(Cl)c(Cl)c3)ccc2C(=O)N2CCCCC21 (configuration not stated)	n
